System: HepG2
Assay: GSK_TCMDC: Percent inhibition of human HepG2 cell line. Test compounds present at 10uM.
Assay type: functional

SMILES	Inhibition [%]
NC1CCN(Cc2ccc(-c3ccc(-c4nc5ccccc5[nH]4)cc3)cc2)C1.O=C(O)C(F)(F)F (centres undefined)	34
CCOc1ccc2c(=NN=Cc3cccc(OC)c3)cc(C)[nH]c2c1	38
Cc1ccc(/C=C/C(=O)NCCCCCN2CCN(C(=O)Nc3ccc(Cl)c(C(F)(F)F)c3)CC2)cc1	10
O=C1Nc2cccc3c2C1(CCCN1CCC(c2c[nH]c4cc(C(F)(F)F)ccc24)CC1)CCC3 (centres undefined)	91
[O-][s+]1nc(NCCCN(Cc2cccs2)c2ccccn2)c(NCc2ccccc2)n1 (centres undefined)	10
Clc1ncnc2scc(-c3ccc(Br)cc3)c12	0
CCCCCC(C)C(C)c1cc(OC(N)=O)c2c(c1)OC(C)(C)C=C2c1ccncc1 (centres undefined)	81
O=C(/C=C/c1ccc(Cl)c(Cl)c1)NCCCCCN1CCC(NC(=O)Nc2cccc(F)c2)CC1	30
Cc1ccc(-c2cc(C(=O)Nc3ccc(S(=O)(=O)N4CCCC(C)C4)cc3)[nH]n2)c(O)c1 (centres undefined)	32
COc1cc2nc(NCCc3ccccc3)nc(NCc3ccc(C#N)cc3)c2cc1OC	52
CC1CCC(NC(=O)c2nn(-c3ccc(Cl)cc3)c(=O)c3ccccc23)CC1 (centres undefined)	3
CCCn1c(O)nnc1SCC(=O)Nc1cc(C(F)(F)F)ccc1Cl	0
CC(C)NCC(O)Cn1c2ccc(Br)cc2c2cc(Br)ccc21 (centres undefined)	100
Fc1ccc2c(NN=Cc3ccccc3F)ccnc2c1	10
CCCC(C(=O)OCCNC)(c1ccccc1)c1ccccc1.Cl	7
Cc1cc(Nc2ccncc2)n2nc(C)c(-c3ccc(Cl)cc3)c2n1	0
CCC(C)NC(=O)Nc1ccc(-c2cccc(-c3nc4cc(C(F)(F)F)ccc4[nH]3)c2)cc1 (centres undefined)	45
Oc1cccc(-c2cnc3ccc(NCc4ccc(F)cc4)nn23)c1	0
CCCCNS(=O)(=O)c1ccc(NC(=O)c2cc([N+](=O)[O-])ccc2Cl)cc1	12
O=C1NC(=S)N/C1=C/C=C/c1ccc([N+](=O)[O-])o1	7
CN1CCCc2ccc(NC(=O)Nc3ccc(-c4ccccc4)cc3)cc2C1	23
CC(C)(C)c1ccc(CNC(=O)c2cc(CNC3CCNC3)ccc2O)cc1 (centres undefined)	0
Nc1c2c(nc3ccc(C(=O)Nc4ccccc4)cc13)CCCC2	20
CCN(CC)CCCCNc1cc(-c2[nH]c(C(C)(C)C)nc2-c2ccc3cc(OC)ccc3c2)ccn1.O=C(O)C(F)(F)F	23

— ChEMBL document CHEMBL1157539, “Thousands of chemical starting points for antimalarial lead identification” (Nature, 2010)
